Results from the supplement of paper PMC10849652.
Targets with a hit are over-represented here; the source holds about 8,800 in all. About 0.5% of all pairs of compound and target were hits. Unmarked numbers belong to inactive results.

Key:
Assay in all cases: log2 fold change, soluble protein after heating vs DMSO (PISA); higher = thermal stabilisation; K562 lysate, 10 uM; active = over 0.2 and 3.5 SD of the protein, either way, in both replicates (recomputed)
lapatinib = compound: CS(=O)(=O)CCNCc1ccc(-c2ccc3ncnc(Nc4ccc(OCc5cccc(F)c5)c(Cl)c4)c3c2)o1 [lapatinib]
Procedure, shortened: (§1)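 Values give the log-two fold change in thermal stability against solvent controls, from duplicates. Crude K562 extract at 1 mg/mL protein, made by dounce homogenisation in PBS pH 7.4 with 1 mM MgCl2, was treated with 10 μM compound for 30 min. After 3 min heating across 48°C-58°C, aliquots were pooled, adjusted to 0.5% NP-40 at 4°C and centrifuged at 21,000xg for 90 min. The supernatant was measured by TMTpro 16plex LC-MS/MS with channel sums equalised.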

pictilisib = compound: CS(=O)(=O)N1CCN(Cc2cc3nc(-c4cccc5[nH]ncc45)nc(N4CCOCC4)c3s2)CC1 [pictilisib]
Procedure, shortened: as §1

crizotinib = compound: C[C@@H](Oc1cc(-c2cnn(C3CCNCC3)c2)cnc1N)c1c(Cl)ccc(F)c1Cl [crizotinib]
Procedure, shortened: as §1

duvelisib = compound: C[C@H](Nc1ncnc2nc[nH]c12)c1cc2cccc(Cl)c2c(=O)n1-c1ccccc1 [duvelisib]
Procedure, shortened: as §1

doramapimod = compound: Cc1ccc(-n2nc(C(C)(C)C)cc2NC(=O)Nc2ccc(OCCN3CCOCC3)c3ccccc23)cc1 [doramapimod]
Procedure, shortened: as §1

bafetinib = compound: Cc1ccc(NC(=O)c2ccc(CN3CC[C@H](N(C)C)C3)c(C(F)(F)F)c2)cc1Nc1nccc(-c2cncnc2)n1 [bafetinib]
Procedure, shortened: as §1

nilotinib = compound: Cc1cn(-c2cc(NC(=O)c3ccc(C)c(Nc4nccc(-c5cccnc5)n4)c3)cc(C(F)(F)F)c2)cn1 [nilotinib]
Procedure, shortened: as §1

[1] = compound: Cc1nc(Nc2n[nH]c3c2CN(C(=O)N[C@H](CN(C)C)c2ccccc2)C3(C)C)c2sccc2n1
Procedure, shortened: as §1

dasatinib = compound: Cc1nc(Nc2ncc(C(=O)Nc3c(C)cccc3Cl)s2)cc(N2CCN(CCO)CC2)n1 [dasatinib]
Procedure, shortened: as §1

[2] = compound: Cc1ncc(-c2ccnc(Nc3ccc(S(C)(=O)=O)cc3)n2)n1C(C)C
Procedure, shortened: as §1

[3] = compound: Cn1cc(-c2ccc3c(c2)CCN3C(=O)Cc2cccc(C(F)(F)F)c2)c2c(N)ncnc21
Procedure, shortened: as §1

quisinostat = compound: Cn1cc(CNCC2CCN(c3ncc(C(=O)NO)cn3)CC2)c2ccccc21 [quisinostat]
Procedure, shortened: as §1

tipifarnib = compound: Cn1cncc1[C@@](N)(c1ccc(Cl)cc1)c1ccc2c(c1)c(-c1cccc(Cl)c1)cc(=O)n2C [tipifarnib]
Procedure, shortened: as §1

[4] = compound: NC(=O)Nc1cc(-c2cccc(F)c2)sc1C(=O)N[C@H]1CCCNC1
Procedure, shortened: as §1

[5] = compound: NC(=O)c1cnc(N[C@@H]2CCCC[C@@H]2N)nc1Nc1cccc(-n2nccn2)c1
Procedure, shortened: as §1

[6] = compound: NC1(c2ccc(-c3nc4ccn5c(=O)[nH]nc5c4cc3-c3ccccc3)cc2)CCC1
Procedure, shortened: as §1

[7] = compound: C[C@H](C1=CC=C(C=C1)C(=O)NC2=C3C=CNC3=NC=C2)N
Procedure, shortened: as §1

gandotinib = compound: Cc1cc(Nc2cc(CN3CCOCC3)c3nc(C)c(Cc4ccc(Cl)cc4F)n3n2)n[nH]1 [gandotinib]
Procedure, shortened: as §1

tozasertib = compound: Cc1cc(Nc2cc(N3CCN(C)CC3)nc(Sc3ccc(NC(=O)C4CC4)cc3)n2)n[nH]1 [tozasertib]
Procedure, shortened: as §1

[8] = compound: Cc1cccc(CC(=O)N2CCc3c2ccc(-c2cn(C)c4ncnc(N)c24)c3F)n1
Procedure, shortened: as §1

Sequence of UniProt P51790 (P51790 whole entry, looked up): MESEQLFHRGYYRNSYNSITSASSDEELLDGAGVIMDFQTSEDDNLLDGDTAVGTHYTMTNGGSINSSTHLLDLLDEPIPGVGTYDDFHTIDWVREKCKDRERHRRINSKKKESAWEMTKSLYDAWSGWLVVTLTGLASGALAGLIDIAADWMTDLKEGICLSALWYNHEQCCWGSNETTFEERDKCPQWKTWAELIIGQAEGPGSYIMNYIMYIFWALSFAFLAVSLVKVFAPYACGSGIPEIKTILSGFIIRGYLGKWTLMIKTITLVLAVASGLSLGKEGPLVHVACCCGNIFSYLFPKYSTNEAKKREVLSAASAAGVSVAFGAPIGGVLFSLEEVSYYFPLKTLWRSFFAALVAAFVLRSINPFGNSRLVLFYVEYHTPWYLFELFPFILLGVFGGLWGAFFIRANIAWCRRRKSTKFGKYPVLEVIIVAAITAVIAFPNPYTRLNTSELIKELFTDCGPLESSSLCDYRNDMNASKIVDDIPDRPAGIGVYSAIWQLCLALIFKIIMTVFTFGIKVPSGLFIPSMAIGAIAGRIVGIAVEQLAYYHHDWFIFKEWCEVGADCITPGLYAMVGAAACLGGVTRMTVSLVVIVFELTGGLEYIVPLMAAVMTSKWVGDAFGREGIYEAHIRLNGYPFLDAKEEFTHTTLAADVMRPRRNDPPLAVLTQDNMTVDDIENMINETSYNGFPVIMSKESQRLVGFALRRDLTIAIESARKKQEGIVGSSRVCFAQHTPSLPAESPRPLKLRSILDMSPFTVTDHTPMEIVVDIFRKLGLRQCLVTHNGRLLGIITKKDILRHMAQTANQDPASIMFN
Sequence of UniProt O75153 (O75153 whole entry, looked up): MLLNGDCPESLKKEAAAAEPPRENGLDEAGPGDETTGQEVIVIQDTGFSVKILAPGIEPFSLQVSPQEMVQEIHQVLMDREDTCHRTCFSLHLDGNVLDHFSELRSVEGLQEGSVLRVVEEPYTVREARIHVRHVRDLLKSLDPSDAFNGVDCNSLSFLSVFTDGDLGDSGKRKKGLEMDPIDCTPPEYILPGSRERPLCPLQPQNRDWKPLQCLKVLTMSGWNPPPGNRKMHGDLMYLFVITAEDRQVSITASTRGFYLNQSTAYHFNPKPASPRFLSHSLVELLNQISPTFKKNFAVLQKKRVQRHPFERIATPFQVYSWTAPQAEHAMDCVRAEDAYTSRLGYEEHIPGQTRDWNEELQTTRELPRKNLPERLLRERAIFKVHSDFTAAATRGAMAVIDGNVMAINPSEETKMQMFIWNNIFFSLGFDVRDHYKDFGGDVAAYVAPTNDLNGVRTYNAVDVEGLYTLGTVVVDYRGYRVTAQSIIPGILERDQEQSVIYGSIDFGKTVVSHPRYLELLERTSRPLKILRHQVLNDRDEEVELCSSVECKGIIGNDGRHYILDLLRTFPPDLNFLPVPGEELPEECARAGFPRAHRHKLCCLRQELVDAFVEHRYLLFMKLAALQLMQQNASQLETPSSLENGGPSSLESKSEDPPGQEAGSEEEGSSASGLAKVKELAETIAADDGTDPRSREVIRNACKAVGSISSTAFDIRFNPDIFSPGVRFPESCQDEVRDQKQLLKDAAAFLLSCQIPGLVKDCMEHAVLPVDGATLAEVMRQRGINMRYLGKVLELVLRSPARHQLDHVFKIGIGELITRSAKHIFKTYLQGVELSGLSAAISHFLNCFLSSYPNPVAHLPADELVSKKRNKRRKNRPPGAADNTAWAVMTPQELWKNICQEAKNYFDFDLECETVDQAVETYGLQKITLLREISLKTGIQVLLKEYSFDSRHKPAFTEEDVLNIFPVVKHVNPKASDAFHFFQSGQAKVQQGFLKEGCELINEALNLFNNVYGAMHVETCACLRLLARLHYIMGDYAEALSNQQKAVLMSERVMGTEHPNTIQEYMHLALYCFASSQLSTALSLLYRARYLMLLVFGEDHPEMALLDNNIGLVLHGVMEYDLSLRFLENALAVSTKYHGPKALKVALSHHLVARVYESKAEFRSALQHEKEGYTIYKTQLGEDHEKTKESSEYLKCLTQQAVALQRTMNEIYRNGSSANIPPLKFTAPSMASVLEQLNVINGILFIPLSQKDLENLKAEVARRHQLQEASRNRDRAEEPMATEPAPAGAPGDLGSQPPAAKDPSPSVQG
Sequence of UniProt Q8IWV2 (Q8IWV2 whole entry, looked up): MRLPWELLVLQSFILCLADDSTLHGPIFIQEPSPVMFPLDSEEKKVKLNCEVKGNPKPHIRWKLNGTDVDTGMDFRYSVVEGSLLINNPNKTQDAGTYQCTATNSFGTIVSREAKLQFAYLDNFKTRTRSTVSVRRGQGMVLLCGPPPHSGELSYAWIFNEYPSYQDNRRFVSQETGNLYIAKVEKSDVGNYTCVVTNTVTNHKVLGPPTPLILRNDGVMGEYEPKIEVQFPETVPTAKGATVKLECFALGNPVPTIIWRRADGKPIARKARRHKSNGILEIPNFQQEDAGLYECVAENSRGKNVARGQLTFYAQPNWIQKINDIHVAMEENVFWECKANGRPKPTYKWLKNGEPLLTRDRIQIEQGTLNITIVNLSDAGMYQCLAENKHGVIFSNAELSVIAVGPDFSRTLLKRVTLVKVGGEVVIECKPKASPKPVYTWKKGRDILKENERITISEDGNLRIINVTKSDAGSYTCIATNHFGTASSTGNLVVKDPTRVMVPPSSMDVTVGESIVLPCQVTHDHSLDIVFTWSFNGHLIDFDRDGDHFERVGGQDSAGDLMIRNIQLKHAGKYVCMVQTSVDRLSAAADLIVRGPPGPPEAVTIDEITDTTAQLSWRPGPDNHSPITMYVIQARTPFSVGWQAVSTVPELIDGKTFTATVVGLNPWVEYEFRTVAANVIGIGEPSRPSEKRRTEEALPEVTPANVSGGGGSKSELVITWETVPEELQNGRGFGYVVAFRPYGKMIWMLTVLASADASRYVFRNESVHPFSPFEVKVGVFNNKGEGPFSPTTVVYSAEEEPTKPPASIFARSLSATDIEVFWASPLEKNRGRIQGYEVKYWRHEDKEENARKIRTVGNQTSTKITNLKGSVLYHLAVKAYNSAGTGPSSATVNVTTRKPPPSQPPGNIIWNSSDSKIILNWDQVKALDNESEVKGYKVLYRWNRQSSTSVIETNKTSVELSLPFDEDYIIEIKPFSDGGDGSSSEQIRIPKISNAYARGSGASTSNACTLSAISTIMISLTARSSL
Sequence of UniProt Q6ZPD9 (Q6ZPD9 whole entry, looked up): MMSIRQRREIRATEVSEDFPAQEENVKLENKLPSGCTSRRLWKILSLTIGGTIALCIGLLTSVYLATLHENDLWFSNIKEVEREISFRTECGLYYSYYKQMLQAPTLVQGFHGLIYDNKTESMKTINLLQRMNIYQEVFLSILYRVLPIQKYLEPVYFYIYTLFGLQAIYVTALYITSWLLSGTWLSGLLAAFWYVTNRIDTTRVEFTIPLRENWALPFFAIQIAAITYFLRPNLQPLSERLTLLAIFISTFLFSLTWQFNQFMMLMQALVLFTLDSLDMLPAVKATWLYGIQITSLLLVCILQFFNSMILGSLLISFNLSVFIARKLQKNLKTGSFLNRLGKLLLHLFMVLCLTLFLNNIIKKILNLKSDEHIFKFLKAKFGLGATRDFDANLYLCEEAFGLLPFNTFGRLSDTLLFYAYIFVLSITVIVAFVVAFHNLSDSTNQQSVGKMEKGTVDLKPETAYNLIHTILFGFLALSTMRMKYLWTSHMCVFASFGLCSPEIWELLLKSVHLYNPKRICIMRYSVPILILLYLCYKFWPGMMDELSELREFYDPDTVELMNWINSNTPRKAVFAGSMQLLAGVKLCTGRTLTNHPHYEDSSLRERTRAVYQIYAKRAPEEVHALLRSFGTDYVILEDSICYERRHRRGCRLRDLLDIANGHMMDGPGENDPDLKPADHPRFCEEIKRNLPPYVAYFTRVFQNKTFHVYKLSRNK
Sequence of UniProt Q96KA5 (Q96KA5 whole entry, looked up): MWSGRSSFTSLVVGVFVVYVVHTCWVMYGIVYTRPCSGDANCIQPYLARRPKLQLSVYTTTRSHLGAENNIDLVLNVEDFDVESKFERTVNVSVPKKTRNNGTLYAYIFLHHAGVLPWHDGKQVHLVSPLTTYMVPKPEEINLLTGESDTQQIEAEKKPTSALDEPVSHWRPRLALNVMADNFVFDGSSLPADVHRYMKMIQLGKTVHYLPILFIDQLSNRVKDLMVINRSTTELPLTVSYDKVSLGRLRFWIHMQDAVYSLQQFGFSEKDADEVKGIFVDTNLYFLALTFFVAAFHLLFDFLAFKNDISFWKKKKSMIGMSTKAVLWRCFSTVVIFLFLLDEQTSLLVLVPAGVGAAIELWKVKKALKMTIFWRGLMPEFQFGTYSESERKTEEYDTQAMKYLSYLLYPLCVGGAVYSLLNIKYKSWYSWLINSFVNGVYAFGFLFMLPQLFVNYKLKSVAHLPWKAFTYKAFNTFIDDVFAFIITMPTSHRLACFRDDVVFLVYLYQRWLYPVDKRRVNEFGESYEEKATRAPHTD
Sequence of UniProt O15247 (O15247 whole entry, looked up): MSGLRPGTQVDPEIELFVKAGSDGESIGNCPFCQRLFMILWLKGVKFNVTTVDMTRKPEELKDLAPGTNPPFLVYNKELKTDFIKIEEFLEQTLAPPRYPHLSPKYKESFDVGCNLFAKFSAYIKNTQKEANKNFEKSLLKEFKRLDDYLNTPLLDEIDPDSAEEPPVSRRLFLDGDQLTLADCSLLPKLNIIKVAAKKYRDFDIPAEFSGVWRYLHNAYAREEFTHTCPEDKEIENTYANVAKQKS
Sequence of UniProt Q6UX07 (Q6UX07 whole entry, looked up): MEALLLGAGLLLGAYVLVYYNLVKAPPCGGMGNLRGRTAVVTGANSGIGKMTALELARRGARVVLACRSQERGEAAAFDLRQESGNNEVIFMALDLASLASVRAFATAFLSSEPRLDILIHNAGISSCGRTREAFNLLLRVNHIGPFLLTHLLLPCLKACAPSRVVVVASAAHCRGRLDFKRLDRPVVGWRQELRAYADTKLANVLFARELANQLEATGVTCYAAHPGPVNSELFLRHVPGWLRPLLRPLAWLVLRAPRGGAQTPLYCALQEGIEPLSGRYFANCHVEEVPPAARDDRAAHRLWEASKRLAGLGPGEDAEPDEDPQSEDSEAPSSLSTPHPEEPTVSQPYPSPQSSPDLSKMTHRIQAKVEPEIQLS

Target | log2 fold change (lapatinib) | log2 fold change (pictilisib) | log2 fold change (crizotinib) | log2 fold change (duvelisib) | log2 fold change (doramapimod) | log2 fold change (bafetinib) | log2 fold change (nilotinib) | log2 fold change [1] | log2 fold change (dasatinib) | log2 fold change [2] | log2 fold change [3] | log2 fold change (quisinostat) | log2 fold change (tipifarnib) | log2 fold change [4] | log2 fold change [5] | log2 fold change [6] | log2 fold change [7] | log2 fold change (gandotinib) | log2 fold change (tozasertib) | log2 fold change [8]
DHRS13 (UniProt Q6UX07) | 0.048 | -0.052 | -0.048 | 0.185 | 0.087 | -0.113 | 0.133 | 0.385 | 0.048 | -0.142 | 0.142 | 0.078 | -0.223 | -0.011 | -0.08 | -0.121 |  |  |  | 
CLASP2 isoform 3 (UniProt O75122) | -0.008 |  | -0.018 | -0.015 | 0.041 | -0.021 | 0.013 | -0.004 | -0.024 | 0.02 | 0.021 | -0.042 | -0.063 | -0.07 | -0.007 | 0.032 | -0.172 | 0.077 | 0.015 | 0.247 (active)
CLUH, A0A494C0R8 | -0.052 |  | -0.019 | 0.154 | -0.026 | -0.091 | 0.026 | 0.146 | 0.028 | -0.022 | 0.015 | -0.165 | -0.033 | 0.022 | -0.045 | 0.046 | 0.557 (active) | -0.108 | -0.025 | -0.14
CLIC2 (UniProt O15247) | -0.057 |  | -0.002 | -0.039 | -0.022 | -0.009 | 0.029 | -0.032 | -0.017 | 0.004 | -0.022 | -0.019 | -0.024 | 0.023 | 0.004 | -0.005 | -0.037 | -0.015 | -0.016 | 0.005
CLCN3 isoform 2 (UniProt P51790) | 0.047 |  | -0.047 | 0.034 | 0.026 | -0.005 | 0.017 | -0.018 | -0.012 | 0.006 | -0.008 | 0.01 | -0.012 | 0.04 | 0.022 | 0.024 | -0.075 | -0.018 | -0.011 | 0.024
CLPTM1L (UniProt Q96KA5) | -0.095 |  | -0.021 | -0.049 | -0.098 | -0.064 | 0.037 | -0.005 | 0.006 | 0 | -0.016 | 0.011 | -0.026 | 0.046 | 0.016 | -0.069 | -0.092 | -0.233 (active) | 0.004 | 0.137
DENND4A isoform 2 (UniProt Q7Z401) | -0.034 | 0.001 | -0.038 | -0.067 | -0.009 | -0.064 | -0.02 | -0.002 | -0.008 | 0.023 | 0.008 | -0.083 | -0.017 | 0.058 | 0.042 | 0.008 | -0.206 | 0.045 | -0.027 | 0.203
DIAPH1 (UniProt H9KV28) | 0.003 | 0.087 | -0.047 |  | 0.099 | -0.171 | -0.027 | -0.122 |  | 0.053 |  | -0.093 | -0.051 | -0.001 | 0.05 | 0.111 | -0.039 | 0.199 | 0.049 | 0.158
CLUH (UniProt O75153) | -0.014 |  | -0.057 | 0.147 | -0.007 | -0.044 | 0.009 | 0.075 | -0.025 | -0.007 | 0.002 | -0.043 | 0.007 | 0.039 | -0.006 | 0.004 | -0.012 | 0.004 | -0.005 | 0.032
DNAJC1 (UniProt Q96KC8) | -0.057 | 0.013 | -0.086 | -0.046 | -0.117 | 0.001 | -0.03 | 0 | -0.09 | -0.012 | 0.016 | 0.04 | 0.004 | 0.026 | -0.028 | 0.028 | 0.033 | -0.262 (active) | 0.019 | -0.064
CNTN4 (UniProt Q8IWV2) | -0.052 | -0.066 | -0.268 |  | -0.067 | -0.145 | 0.127 | -0.06 |  | 0.306 |  | -0.561 (active) | -0.006 | 0.151 | 0.072 | -0.024 | -0.432 | 0.545 | -0.182 | 0.484
DPY19L3 (UniProt Q6ZPD9) | -0.077 | -0.268 | -0.107 |  | -0.081 | -0.113 |  |  |  |  |  | -0.103 |  | 0.034 | 0.045 | -0.683 (active) |  |  | 0.057 | 
DDX4 (UniProt Q9NQI0) | -0.045 | 0.035 |  | 0.02 |  | -0.167 | -0.108 | 0.043 | 0.014 | -0.085 | 0.076 |  | 0.028 |  | 0.062 | 0.059 | -0.481 (active) | 0.132 | 0.078 | 0.174
